Hits are enriched below; roughly 4.7% of the tested compounds scored in any of these assays.
TIM10 inh: TIM10 yeast growth inhibition | S. cerevisiae TIM10 strain growth, BacTiter-Glo luminescence, 24 h | inhibition, % at 10 µM | 330,000 compounds, 1.4% hits | AID 463195;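 active means inhibition of 40% or more at the single tested concentration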;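 further: wild-type TIM10 isogenic control strain grown at permissive 25 °C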
Calb FLC: C. albicans growth modulation with fluconazole | 300,000 compounds, 0.57% hits | growth inhibition, % (test concentration not listed) | AID 1979 | C. albicans CaCi-2 (fluconazole-resistant clinical isolate) + fluconazole, Alamar Blue growth, 48 h;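 active means growth inhibition above about 58% in most replicates, limit read from the data, passing the limit was not always enough; inconclusive means exactly half the replicates above a set limit; inactive means most replicates below a set limit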;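 further: all wells also contain fluconazole at 8 µg/ml as a sub-toxic cotreatment; 0% = median of DMSO wells and 100% = median of geldanamycin control wells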
tim23-1 inh: tim23-1 yeast growth inhibition. inhibition, % at 20 µM. 330,000 compounds, 1.3% hits. S. cerevisiae tim23-1 growth, BacTiter-Glo luminescence, 24 h. AID 463212;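 active means growth inhibition of the mutant yeast at or above 50%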;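 further: temperature-sensitive mutant grown at 25 °C; plate controls were DMSO-treated mutant yeast for no effect and medium wells lacking yeast for full effect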
tim10-1 inh: inhibits growth of tim10-1 mutant yeast; S. cerevisiae tim10-1 ts strain growth, BacTiter-Glo, 24 h; inhibition, % at 20 µM; 330,000 compounds, 2.2% hits; AID 463190;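 active means inhibition of at least 40%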;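 further: mutant grown at 25 °C; 0% = DMSO wells with yeast and 100% = wells holding no yeast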
SKKanGAS inh: inhibitors of SKKanGAS S. pyogenes growth in kanamycin (SK-promoter or general growth effect). BacTiter-Glo, 6 h. inhibition, % at 7.5 µM. 300,000 compounds, 1.3% hits;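 active means mean replicate score, as percent of positive control median, at least 50; inconclusive means mean below 50 but one replicate at or above 50; inactive means mean and every replicate below 50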;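 further: strain carries kanamycin resistance gene driven by streptokinase promoter and grows in 40 µg/ml kanamycin; loss of luminescence reflects streptokinase promoter inhibition or plain growth inhibition; 0% = median of DMSO wells and 100% = positive control at its reference dose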
PfHsp90 set2: reduces growth (ATP signal) of yeast expressing P. falciparum Hsp90 | 310,000 compounds, 0.32% hits | S. cerevisiae expressing PfHsp90, BacTiter-Glo ATP, 48 h; yeast lacking PDR1 and PDR3 efflux regulators | inhibition, % at 9.4 µM | AID 504621;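 active means every replicate shows inhibition above about 80%, whatever the replicate mean, limit read from the data; inconclusive means mean inhibition reaches the set limit but some replicate falls short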;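 further: 0% = DMSO neutral controls and 100% = 20 µM radicicol positive controls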
tim10-1 confirm: confirmation of tim10-1 mutant yeast growth inhibitors; shares compounds with tim10-1 inh; S. cerevisiae tim10-1 ts strain growth, BacTiter-Glo, 24 h; inhibition, % at 20 µM; 7,400 compounds, 56% hits;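 active means inhibition of yeast growth at or above a set limit in either of two repeat tests at 20 µM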;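 further: tim10-1 mutant grown at permissive 25 °C to find synthetic lethal compounds; 0% = DMSO yeast wells and 100% = medium wells without yeast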
Numbers without * were called inactive; ? = inconclusive; · = not tested or not shown.

SMILES	TIM10 inh	Calb FLC	tim23-1 inh	tim10-1 inh	SKKanGAS inh	PfHsp90 set2	tim10-1 confirm
CC[C@@H](C(=O)[C@@H](C)[C@@H](O)[C@H](C)[C@@H]1O[C@@H]([C@@H](CC)C(=O)O)CC[C@@H]1C)[C@H]1O[C@]2(C=C[C@@H](O)[C@]3(CC[C@@](C)([C@H]4CC[C@](O)(CC)[C@H](C)O4)O3)O2)[C@H](C)C[C@@H]1C	·	·	·	·	·	-79	·
Cc1[nH]n(-c2ccc([N+](=O)[O-])cc2)c(=O)c1C=NCCN1CCN(C(=O)c2cccc(F)c2)CC1	23	22	38	42*	24	84*	48*
Cc1cccc2c(N=O)c(O)n(CCc3ccccc3)c12	20	1	38	41*	-2	-3	7
CN(C(=O)Cn1cccc1C1=NC(c2ccccc2)CO1)c1ccccc1 (stereo not given)	21	-5	30	42*	-2	0	18
CC(C)n1c(-c2ccco2)csc1=Nc1cccnc1	18	3	35	49*	4	16	32*
Cc1cc2c(=O)n(Cc3ccco3)c(SCC(=O)NCc3ccco3)nc2s1	10	14	23	22	2	6	·
Cn1c(NCc2c(O)ccc3ccccc23)nc2ccccc21	28	1	36	45*	5	·	33*
O=C(Nc1cccc2ccccc12)c1ccc([N+](=O)[O-])s1	-21	16	-73	36	4	-10	·
CCOC(=O)Nc1ccc(C(=O)NCC2CCCO2)cc1 (stereo not given)	9	-3	27	43*	-4	13	9
CC(C)=CCc1c([C@@H]2CCc3ccc(O)cc3O2)cc2c(c1O)OC(C)(C)C=C2	11	14	30	22	26	·	·
CCOC(=O)NC(NC(=S)Nc1ccc(OCC)cc1)C(Cl)(Cl)Cl (stereo not given)	-10	6	-22	4	2	8	·
Nc1c(C(=O)NCc2ccc(Cl)cc2)sc2nc3c(c(C(F)(F)F)c12)CCC3	4	22	30	46*	28	·	26
c1ccc(Nc2nc(-c3cccnc3)cs2)nc1	12	-20	-4	10	-11	-8	·
O=c1c(Cl)c(N2CCOCC2)cnn1-c1ncc(C(F)(F)F)cc1Cl	-5	-15	11	19	6	-17	·
Cc1ccc2c(c1)c1c(n2C)-c2[nH]ncc2CC1	6	52	24	55*	14	·	-27
CC(NC(=O)c1cccc(S(=O)(=O)N2CCN(C)CC2)c1)c1ccc(Cl)cc1Cl (stereo not given)	12	-2	9	3	2	-14	·
Cc1nn(C(=O)c2ccc3c(c2)OCO3)c(N)c1-c1ccccc1	18	-10	40	41*	-5	10	10
Clc1ccc(Cn2c(-c3cccnc3Cl)nc3ccccc32)c(Cl)c1	22	1	22	42*	2	10	12
COc1cc(C(=O)O[C@H]2C/C(C)=C/CC[C@]3(C)O[C@@H]3C(O)C2C(C)C)cc(OC)c1OC (stereo not given in full)	20	9	28	29	8	-9	·
CC(C)c1nnc2c(N(C)S(=O)(=O)c3ccccc3)nc3ccccc3n12	8	-4	30	43*	0	3	-28
N#CCOc1coc(CN2CCN(c3ccccc3)CC2)cc1=O	0	1	14	9	6	28	·
CCOC(=O)COc1ccc(/C=C/[N+](=O)[O-])c(OCC(=O)OCC)c1	22	-11	41	42*	0	1	49*
O/N=C(/c1ccc(Cl)cc1)C1CC1c1ccccc1 (stereo not given)	35	-19	39	51*	22	-10	27
Cc1ccc(S(=O)(=O)CCC(=O)Nc2sccc2C(N)=O)cc1	3	·	-4	-5	·	-3	·
CC(C)[C@H](NC(N)=O)C(=O)Nc1cccc(S(=O)(=O)N2CCOCC2)c1	-5	6	-2	0	1	10	·
SMILES	TIM10 inh	Calb FLC	tim23-1 inh	tim10-1 inh	SKKanGAS inh	PfHsp90 set2	tim10-1 confirm
CCOC(=O)C1=C(C)OC(N)=C(C#N)C1c1c(C)nn(-c2ccc(C)cc2)c1Cl (stereo not given)	18	50	25	32	1	·	·
CCC(C)N(C(=O)c1csnn1)C(C(=O)NC1CCCC1)c1ccccc1F (stereo not given)	17	-2	11	15	-10	-18	·
CCOC(=O)c1c(-c2ccc(-c3ccccc3)cc2)csc1NC(=O)CNCCN(C)C	-15	4	48	43*	112*	5	25
COc1ccc(CCNC(=O)c2cc(-c3ccc(Cl)c(Cl)c3)oc2C)cc1	29	-3	25	40*	53*	6	36*
COc1ccccc1NC(=S)N(Cc1ccccn1)Cc1ccccc1Cl	31	3	30	39	12	11	·
COc1ccccc1CN1CC(C(=O)N(C)Cc2[nH]c3ccccc3c2C)CCC1=O (stereo not given)	5	10	-10	6	-4	-20	·
COC(=O)c1cn(-c2ccc(Cl)cc2)c(=O)c2ccccc12	25	0	39	44*	-5	-22	29
CCCCCCCCCCCCCCCC(=O)OC(CC(=O)O)C[N+](C)(C)C (stereo not given)	5	·	4	64*	·	109*	22
COc1ccc(OCC(O)CNC(C)c2ccccc2)cc1 (stereo not given)	-18	2	18	42*	0	21	2
COc1ccc(-c2cn3c4c(sc3n2)CCCC4)cc1	32	6	38	41*	-18	15	11
O=C(Nc1ccncc1)c1ccc2ncsc2c1	-10	2	-23	-21	15	-11	·
Cc1ccc(NC(=O)CN(c2ccc(Cl)cc2)S(=O)(=O)c2cc([N+](=O)[O-])ccc2Cl)c(C)c1	4	5	34	44*	33	23	23
S=C(Nc1ccc(Br)cc1)Nc1ccc2c(c1)OCCO2	15	0	34	45*	-2	5	3
CC(C)(C)c1nc2c(s1)CCc1onc(-c3ccc(Cl)cc3)c1-2	-10	-2	-6	-5	-1	-4	·
CC(C)(C)NC(=S)N/N=C/c1c(Cl)cccc1Cl	37	-4	32	40*	-7	0	21
Cc1cc(C)cc(N2C(=O)CC(Sc3nnnn3-c3ccccc3)C2=O)c1 (stereo not given)	35	-22	49	51*	1	-8	51*
Cc1cc(C)cc(-n2c(C)cc(C(=S)N3CCOCC3)c2C)c1	37	4	31	24	-7	1	·
CCC(=O)NC(=S)Nc1ccc(NC(=O)c2ccco2)cc1	6	6	11	4	0	10	·
CCOC(=O)c1cn[nH]c1NC(=S)Nc1ccc(Cl)cc1	40	-8	20	41*	44	·	-27
CC(C)OC(=O)c1ccc2nc3ccccc3nc2c1	2	-10	20	41*	15	-102	11
O=C(Nc1nnc(C2=COCCO2)o1)c1ccc(Cl)cc1	11	?	24	57*	26	-33	32*

Compound activity deposited in PubChem by several laboratories.
